Bioassay records as filed in PubChem.
This is a sample that favours compounds with a hit; in the whole collection about 10% have one here.
VDR inhibitor: inhibitors of human vitamin D receptor. 400,000 tested, 0.93% active. Potency, µM, inactives show max response, negative = inhibition, hits mostly inhibitors. P11473. VDR-SRC2-3 peptide fluorescence polarization, 2 h. AID 504847; further: potency means the concentration at half of the fitted maximal effect; on the % scale 0 is the no-effect control and ±100 the full control effect
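Inhibition of the VDR/SRC2-3 peptide interaction is quantified by fluorescence polarization. Compounds (23 nl, pintool) incubate with the reagents for 2 hours at ambient room temperature.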
G9a inh: inhibitors of human histone lysine methyltransferase G9a; 350,000 tested, 8.8% active; AID 504332; G9a H3K9 monomethylation, AlphaScreen, 2 h; Potency, µM (series often up to 102 µM), inactives show at the highest dose activity, negative = inhibition, hits mostly inhibitors; Q96KQ7; further: potency means the concentration at half of the fitted maximal effect; on the % scale 0 is the no-effect control and ±100 the full control effect; nearly all actives have a fitted effect of over 75% in size
Target sequence (Q96KQ7 913-1193 limits assumed): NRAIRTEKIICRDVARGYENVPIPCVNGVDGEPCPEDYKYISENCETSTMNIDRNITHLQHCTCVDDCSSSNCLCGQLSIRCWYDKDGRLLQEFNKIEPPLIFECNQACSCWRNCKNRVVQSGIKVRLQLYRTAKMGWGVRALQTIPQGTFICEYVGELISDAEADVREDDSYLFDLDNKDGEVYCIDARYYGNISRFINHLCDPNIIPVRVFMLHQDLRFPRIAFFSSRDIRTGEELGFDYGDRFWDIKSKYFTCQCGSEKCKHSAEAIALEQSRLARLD
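Compounds were preincubated with 20 nM G9a for 15 min, after which biotinylated H3K9 peptide (500 nM) and SAM (20 uM) started a 2 h room-temperature reaction. Monomethylated product was quantified by antibody-based AlphaScreen chemiluminescence.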
MmCpn inh: blocks the Methanococcus maripaludis chaperonin Mm-Cpn. 330,000 tested, 0.031% active. Potency, µM (titrated, usually from 76.9 µM), for the others: at the top dose activity, negative = inhibition, actives largely listed as inhibitors. AID 504842. purified Mm-Cpn ATPase, ADP Transcreener TR-FRET; further: potency means the concentration at half of the fitted maximal effect; on the % scale 0 is the no-effect control and ±100 the full control effect; nearly all actives have a fitted effect of over 80% in size
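Purified archaeal chaperonin (25 nM final) was preincubated with compound for 10 min at 37°C, then ATP (10 uM final) was added for 30 min at 37°C in Tris pH 7.4/KCl/MgCl2/DTT buffer. ADP was quantified by HTRF Transcreener TR-FRET.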
CCT chaperon mod: modulators of cytosolic chaperonin (CCT/TRiC) activity; 360,000 tested, 0.3% active; AID 651819; purified chaperonin ATPase assay, HTRF ADP detection, 30 min; activity change, % (test concentration not listed), hits read low; in the data active means activity change below about -30%; further: on the % scale 0 is the no-effect control and ±100 the full control effect
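TRiC (40 or 20 nM final, by batch activity) in 30 mM Tris pH 7.4, 100 mM KCl, 5 mM MgCl2, 1 mM DTT was treated with compound at 76 uM single dose, then 10 uM ATP, 30 min at 37 °C. ADP was read by HTRF Transcreener.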
PLK1 PBD inh: PLK1 (human) polo-box domain binding inhibition; Plk1 PBD binding of FITC phosphopeptide, fluorescence polarization; 360,000 tested, 2.8% active; Potency, µM, inactives show max response, negative = inhibition, actives largely listed as inhibitors; P53350; further: potency means the concentration at half of the fitted maximal effect; series mostly up to about 57 µM; on the % scale 0 is the no-effect control and ±100 the full control effect; nearly all actives have a fitted effect of over 65% in size
Sfp PPTase inh: Sfp phosphopantetheinyl transferase inhibition; Potency, µM, without a hit: largest response in the series, negative = inhibition, actives largely listed as inhibitors; Biochemical Sfp PPTase activity, qHTS; Q9F4F7; AID 1490; 310,000 tested, 3.5% active;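 further: the enzyme is Sfp with the accession as filed and its product quenches rhodamine fluorescence; potency means the concentration at half of the fitted maximal effect; 0% = enzyme reaction without inhibitor and -100% = no enzyme wells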
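Fluorescence-quenching assay with 15 nM Sfp, 5 uM rhodamine-CoA and 12.5 uM BHQ-2-labelled ybbR peptide in pH 7.6 Hepes/MgCl2 buffer. Enzyme was pre-incubated with compound for 15 min at room temperature. Rate was taken from the 30-min fluorescence change (525/598 nm).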
Sfp PPTase conf: confirmation of Bacillus subtilis Sfp PPTase inhibitors. Sfp PPTase enzymatic assay, qHTS titration. AID 2701. 380 tested, 79% active. shares compounds with Sfp PPTase inh. Potency, µM (series often up to 114 µM), for inactives: at the top dose activity change, negative = inhibition, most hits filed as inhibitors;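 further: potency means the concentration at half of the fitted maximal effect; plate controls were uninhibited Sfp reaction for no effect and no enzyme control for full effect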
Target sequence (Q9F4F7 whole entry, looked up): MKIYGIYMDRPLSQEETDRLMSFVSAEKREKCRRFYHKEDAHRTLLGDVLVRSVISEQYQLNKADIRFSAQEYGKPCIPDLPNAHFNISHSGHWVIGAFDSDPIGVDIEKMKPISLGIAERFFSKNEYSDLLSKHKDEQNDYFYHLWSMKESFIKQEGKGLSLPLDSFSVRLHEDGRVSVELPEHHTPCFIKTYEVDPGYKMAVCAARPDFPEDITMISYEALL
Sfp PPTase gel: Blocks Sfp PPTase activity, gel read-out; Potency, µM, usual class: inhibitors; AID 2707; shares compounds with Sfp PPTase inh; purified Sfp, gel-based phosphopantetheinylation read-out; 210 tested, 20% active;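 active means potency below 100 µM; inconclusive means dose-dependent response but potency above 100 µM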;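 further: band intensities scaled against SCH202676 control wells before curve fitting; potency is an IC50 for inhibitors of Sfp transfer activity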
VDR inh confirm: inhibits human vitamin D receptor, primary hit validation; shares compounds with VDR inhibitor; VDR-coactivator inhibition assay, qHTS confirmation; Potency, µM, actives largely listed as inhibitors; 840 tested, 89% active; AID 602199; further: potency means the concentration at half of the fitted maximal effect
VDR FP fluor: confirmation of human VDR-coactivator binding inhibitors, fluorescein label; shares compounds with VDR inhibitor; VDR-coactivator binding, fluorescein fluorescence polarization; Potency, µM (doses to about 57.1 µM), for the others: top-dose activity change, negative = inhibition, hits mostly inhibitors; 840 tested, 48% active; AID 602200; further: potency means the concentration at half of the fitted maximal effect
VDR bla reporter: confirmation of human vitamin D receptor inhibitors in reporter cells; shares compounds with VDR inhibitor; VDR beta-lactamase reporter cells, FRET ratio; cells co-treated with VDR agonist LG190178; Potency, µM (top dose mostly 46.1 µM), without a hit: at the top dose activity change, negative = inhibition, actives largely listed as inhibitors; 840 tested, 23% active; AID 602202; further: potency means the concentration at half of the fitted maximal effect; on the % scale 0 is the no-effect control and ±100 the full control effect
VDR cytotox: cell toxicity, VDR inhibitor hit counter-screen; shares compounds with VDR inhibitor; cytotoxicity counter-screen, cell viability, qHTS; Potency, µM (top dose mostly 48.3 µM), for inactives: at the top dose activity change, negative = cytotoxicity, hits mostly cytotoxic; 840 tested, 18% active; AID 602204;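 further: potency means the concentration at half of the fitted maximal effect; plate controls were DMSO for no effect and high-concentration cycloheximide for full effect; nearly all actives have a fitted effect of over 75% in size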
The depositor's hits bear a star; i = inactive; ? = inconclusive; . = not tested or not shown; [ ] = dose if it differs, or a comment. Unless noted, the call rests on the fitted dose curve; in most records, active means well fitted curve in the direction sought with a large enough effect; inconclusive means small, poorly fitted or top-dose-only effect, or another doubt; inactive means no such curve, though single readings can be large; an effect the other way counts as inactive or inconclusive.

SMILES	VDR inhibitor	G9a inh	MmCpn inh	CCT chaperon mod	PLK1 PBD inh	Sfp PPTase inh	Sfp PPTase conf	VDR inh confirm	VDR FP fluor	VDR bla reporter	VDR cytotox	others
Cc1sc2c(c1C)C(=O)NC(c1ccccc1F)N2 (stereo not given)	31.6µM*	10µM*	0.5%	1.1	2.12µM*	7.94µM*	7.44µM*	6.7*	?	9.4%	2.1%	Sfp PPTase gel=i
CC(=O)NC1=NN(C(C)=O)C(C)(c2cccs2)S1 (stereo not given)	-6.7%	10.2%[59 µM]	-1.2%	-0.9	-13.6%	10.3%	.	.	.	.	.
O=C(Cn1c(=O)oc2ccccc21)Nc1nc(-c2ccccc2)cs1	4.6%	10.5%[59 µM]	1.5%	0.1	-0.7%	1.7%	.	.	.	.	.
Cc1ccc(CNC(=O)Cn2c(=O)n(-c3ccc(C)c(F)c3)c(=O)c3sc4ccccc4c32)cc1	-11.4%	-27.1%[59 µM]	.	.	.	.	.	.	.	.	.
CCN(CC)c1ccc(NC(=O)c2ccccc2)cc1S(=O)(=O)Nc1ccccc1OC	?	1µM*	?	-1.3	1.89µM*	3.16µM*	6.63µM*	3.16*	3.16µM*	1.0%	-11.2%
S=c1[nH]nc(COc2cccc3ccccc23)n1Cc1ccccc1	4.4%	-30.4%	1.8%	-1.6	-18.8%	7.4%	.	.	.	.	.
O=C(Nc1ccccn1)c1sc2cc([N+](=O)[O-])ccc2c1Cl	31.6µM*	1.58µM*	0.7%	-0.1	2.67µM*	6.31µM*	3.73µM*	3.36*	?	4.9%	-24.1%
Cc1sc(NC(=O)c2ccccc2)c(C(=O)c2ccccc2)c1C	56.2µM*	3.55µM*	0.9%	-0.9	6.7µM*	12.6µM*	13.2µM*	18.9*	8.91µM*	23.2%	19.7%
Cc1ccc(C2=NN=C(NC(=O)CSc3nncn3C)SC2)cc1	3.16µM*	22.4µM*	-4.0%	0.1	2.99µM*	8.91µM*	26.4µM*	1.12*	?	4.2%	?
CC1CCN(C(=O)COC(=O)CSc2ccc(C(N)=O)cc2[N+](=O)[O-])CC1	-7.1%	4.9%[2.33 µM]	-1.7%	-0.2	-9.8%	.	.	.	.	.	.
CN1CCN(C(=S)C(=O)Nc2ccc(Br)cc2)CC1	?	2.51µM*	2.8%	-1.3	2.38µM*	1.26µM*	6.63µM*	3.98*	3.55µM*	-3.1%	-15.1%
Cc1ccc(-n2c(SCC(=O)NCC3CCCO3)nnc2-c2ccoc2C)cc1 (stereo not given)	6.8%	?	0.5%	0.7	-19.3%	15.8%	.	.	.	.	.
Nc1ccccc1Sc1nc2ccccc2[nH]1	20µM*	7.08µM*	-1.3%	1.2	13.4µM*	7.94µM*	37.3µM*	21.2*	14.1µM*	5.7%	6.9%
Cc1ccc2nc(Cl)c3cc(C(=O)N(C)C4CCCCC4)sc3c2c1	-7.2%	10.9%[59 µM]	.	.	.	.	.	.	.	.	.
Oc1ccc(NCc2ccccc2OCc2ccccc2)cc1	50.1µM*	1.78µM*	-5.6%	-0.6	-0.5%	25.1µM*	10.5µM*	14.1*	14.1µM*	6.5%	?	Sfp PPTase gel=?
